Source: PubChem BioAssay
DAX1 inh-1 = DAX1 (NR0B1) inhibitors on StAR promoter, primary screen, cell-based, luminescence, SF-1 (NR5A1), full-length DAX-1 | 370,000 tested, 1.1% active | AID 652010, 2013 | inhibition, % at 6.8 µM | HEK293T StAR-luciferase reporter, SF-1/DAX-1 repression relief;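 active = inhibition above the mean over all tested compounds plus 3 SD, cut at about 3.6% in these data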;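 also: higher inhibition means more luminescence from relief of DAX-1 repression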
hcDAF12 agonist = H. contortus DAF-12 nuclear receptor activators, primary screen, cell-based, luminescence, HEK293, lit1-tk-luc reporter; AID 652067, 2013; activation, % at 6.8 µM; HEK293 hcDAF-12 lit1-tk-luc reporter; 0% DMSO, 100% Δ7-dafachronic acid; 370,000 tested, 1.4% active;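 active = activation above the mean of all tested compounds plus 3 SD, cut at about 5.5% in these data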
hgDAF-12 ag = H. glycines DAF-12 receptor agonists, primary screen, cell-based, luminescence, HEK293, GAL4 fusion, UAS-luciferase; AID 687014, 2013; activation, % at 6.8 µM; HEK293 GAL4-hgDAF12 UAS-luciferase reporter, agonist luminescence; normalized to butyrate control; 370,000 tested, 1.8% active; Nuclear hormone receptor DAF-12 (Heterodera glycines), GAL4 fusion;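 active = activation above a cutoff set at the mean of all screened compounds plus 3 SD, cut at about 10% in these data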
Wee1 stabilizer = Wee1 degradation inhibitors, primary screen, cell-based, HeLa, Wee1K328M-luciferase, luminescence | HeLa Luc-Wee1K328M stability; 100% = proteasome inhibitor MG132 effect | reporter increase, % at 5 µM | 220,000 tested, 1.2% active;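 active = activation above the mean of all tested compounds plus 3 SD, set per screening run, cut at about 8.8% in these data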;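 also: cells exposed to compound for 20 h before luminescence read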
ssDAF12 agonist = S. stercoralis DAF-12 nuclear receptor activators, primary screen, cell-based, luminescence, HEK293, GRIP1 co-expression, lit1-tk-luc | Nuclear hormone receptor DAF-12 (Strongyloides stercoralis) | HEK293 ssDAF-12/GRIP1 lit1-tk-luc reporter; % of 3 µM dafachronic acid response | activation, % at 6.8 µM | 370,000 tested, 1% active | AID 652126, 2013;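 active = activation above the mean over all tested compounds plus 3 SD, cut at about 0.9% in these data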
DAX1 inh-2 = DAX1 (NR0B1) inhibitors, primary screen, cell-based, HEK293, Gal4-DAX1, luciferase luminescence | Nuclear receptor subfamily 0 group B member 1 (Homo sapiens), P51843 | HEK293 Gal4-DAX1 luciferase reporter | inhibition, % at 6.75 µM | 340,000 tested, 0.99% active | AID 504766, 2011;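 active = inhibition above the mean over all tested compounds plus 3 SD, cut at about 4.2% in these data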;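 also: inhibition shows as a rise in luminescence from relieved DAX1 repression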
Target sequence (P51843 207-470 limits assumed): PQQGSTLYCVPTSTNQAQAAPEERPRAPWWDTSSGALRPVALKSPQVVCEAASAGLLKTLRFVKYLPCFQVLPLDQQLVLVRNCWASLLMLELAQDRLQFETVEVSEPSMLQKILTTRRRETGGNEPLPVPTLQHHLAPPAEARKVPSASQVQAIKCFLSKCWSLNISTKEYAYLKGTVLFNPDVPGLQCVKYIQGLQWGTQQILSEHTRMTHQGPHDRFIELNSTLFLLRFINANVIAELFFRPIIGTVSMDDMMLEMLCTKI
Large screens that a line does not name were inactive. Sampled rows, rich in hits. Any-hit rate of the full collection: about 4.6%.

COC(=O)c1c(C)[nH]c(C=O)c1-c1ccccc1	none (no result: DAX1 inh-2)
CC#CC(=O)N1CCC(n2nccc2NC(=O)CCc2ccccc2)CC1	none (no result: Wee1 stabilizer)
CCOCCCNC(=O)c1ccc2c(c1)N=C(CC)c1cc(Br)ccc1S2	DAX1 inh-1 4.2
O=C(Nc1nnc(C(F)(F)F)s1)c1cccnc1	hcDAF12 agonist 5.6
O=S(=O)(c1cccs1)N1CN(Cc2ccco2)c2nc3ccccc3nc21	ssDAF12 agonist 0.9
Cc1ccc(S(=O)(=O)Nc2cc(C)cc(CCNC=O)c2C)cc1	none (no result: Wee1 stabilizer)
CC1CCC(NC(=O)Cn2ncc3ccccc32)CC1 (centres undefined)	DAX1 inh-2 6.5
CC1OC(c2ccccc2)OC2COC(c3ccccc3)OC12 (centres undefined)	none (no result: Wee1 stabilizer)
COc1cc2c(=O)n(CCC(=O)NCC3CCCO3)c(=O)n(CC(=O)c3ccc(Cl)cc3)c2cc1OC (centres undefined)	DAX1 inh-2 5.3
CNC(=O)c1ncnnc1N(C)C(=O)NCc1ccccc1	DAX1 inh-2 9.6
COc1cc(NC(=O)C(C)(C)C)c(C(=O)OCC(=O)Nc2cc(C)on2)cc1OC	none (no result: Wee1 stabilizer)
CNc1cncc(-c2cccc(OC)c2F)n1	DAX1 inh-1 4.2 (no result: Wee1 stabilizer, DAX1 inh-2)
CCCCNS(=O)(=O)c1ccc2nc(-c3cccnc3)cc(C(=O)NC(C)CC)c2c1 (centres undefined)	none
COC(=O)C(CC(C)C)NC(=O)/C=C/c1ccccc1Cl (centres undefined)	Wee1 stabilizer 10
Nc1[nH]c(N=NC(=O)c2ccccc2)c2ccccc12	Wee1 stabilizer 10
C=CCN1C(=O)[C@@H](CC(=O)NCC23CC4CC(CC(C4)C2)C3)[C@]2(C(=O)OCC)CCCCC/C=C/12	none (no result: Wee1 stabilizer, DAX1 inh-2)
COc1cccc2cc(-c3cn4cccc(C)c4n3)c(=O)oc12	none
O=C(NCc1ccccc1F)C1C2C=CC3(CN(Cc4ccccc4)C(=O)C13)O2 (centres undefined)	none (no result: Wee1 stabilizer, DAX1 inh-2)
COC(=O)N/N=C\C=C\c1ccc2c(c1)OCO2	none
COc1ccc(/C=N/NC(=O)c2ccoc2C)cc1COc1ccc(Cl)cc1	ssDAF12 agonist 1.3
Cc1ccn2c(Nc3ccc4c(c3)OCO4)c(-c3ccccn3)nc2c1	hcDAF12 agonist 6.0
COc1ccc(C(=O)Nc2ccc(N3CCCCCC3)cc2)cc1S(=O)(=O)N1CCOCC1	none (no result: Wee1 stabilizer)
Cc1cccc(NC(=S)NCc2ccc3c(c2)OCO3)c1	none
CCOc1ccc(C(=O)CSCCC(=O)O)cc1	none
COC(=O)c1c(-c2ccccc2)c[nH]c1C	DAX1 inh-2 4.8
CCCCCCCCN1C(=O)[C@@H](CC(=O)N2CCC(c3ccccc3)CC2)C[C@@]2(C(=O)OC)C1=C[C@H](C(C)C)O[C@@H]2C1CC1	none (no result: Wee1 stabilizer, DAX1 inh-2)
COCCNC(=O)C(=O)NNC(=O)c1ccccc1OC	ssDAF12 agonist 1.5
O=C(NC1CC1)c1ccc2c(Cl)c3c(nc2c1)CCCC3	hgDAF-12 ag 10.8
C=CCCC1CN(CCCC)S(=O)(=O)c2c(F)cccc2O1 (centres undefined)	none (no result: Wee1 stabilizer)
O=C(Nc1nc2cc3c(cc2s1)OCO3)c1cccc(N2C(=O)CCC2=O)c1	none
COc1ccccc1/C=C/c1ccc2cccc(O)c2n1	none (no result: Wee1 stabilizer)
NS(=O)(=O)c1ccc(CCNC(=O)COC(=O)CCc2c[nH]c3ccccc23)cc1	none (no result: Wee1 stabilizer)
COC(=O)C1CN(Cc2cn(Cc3ccc(OC)cc3)nn2)CCS(=O)(=O)N1Cc1ccc(C)cc1 (centres undefined)	none (no result: Wee1 stabilizer, DAX1 inh-2)
CC(=O)c1c(C(C)=O)c(C)n(NC(=O)c2ccccc2Cl)c1C	Wee1 stabilizer 9.2
Fc1ccc(N/N=C/C=C/c2ccccc2)c(F)c1	Wee1 stabilizer 10.4
COc1ccc(NC(=O)COC(=O)CC2CCCC2)cc1	ssDAF12 agonist 1.2 (no result: Wee1 stabilizer)
CC1(C(=O)Nc2cnc3ccccc3c2)CCN1C(=O)CCc1ccccc1 (centres undefined)	none (no result: Wee1 stabilizer, DAX1 inh-2)
Nn1c(SCC(=O)NC2CCCCC2)nnc1-c1cc(-c2ccc(F)cc2)n[nH]1	none (no result: Wee1 stabilizer, DAX1 inh-2)
O=C(O)COc1ccccc1/C=N/NC(=O)c1cc(-c2ccccc2)nc2ccccc12	none
Nc1ccc(Oc2ccc3nc(-c4ccccc4)c(-c4ccccc4)nc3c2)cc1	none
COc1ccc(NC(=O)Nc2cc(C)ccc2F)cc1	DAX1 inh-1 3.9
O=C(Nc1ccc(F)cc1)C(c1cc2ccccc2o1)N1CCN(c2cccc(C(F)(F)F)n2)CC1 (centres undefined)	ssDAF12 agonist 2.3 (no result: Wee1 stabilizer, DAX1 inh-2)
Cc1ccccc1C(=O)NC[C@@H]1CCCN2CCCC[C@H]12	DAX1 inh-2 4.5 (no result: Wee1 stabilizer)
O=C(Cn1cnc2c(NCc3ccccc3)ncnc21)NCCCN1CCCC1=O	none (no result: Wee1 stabilizer)
O=C(CCS(=O)(=O)c1ccccc1)Nc1ccc(S(=O)(=O)Nc2nccs2)cc1	none (no result: Wee1 stabilizer)
CCC(=O)Nc1nc2ccc(NC(C)=O)cc2s1	none
Cc1ccc(C(=O)Nc2ccc(F)cc2F)o1	none
CC(=O)c1cc(-c2cc(C(F)(F)F)cc(C(F)(F)F)c2)c(=O)n2c1CCC2	none (no result: Wee1 stabilizer, DAX1 inh-2)
COc1n[nH]c(C(=O)Nc2cc(Cl)ccc2Cl)c1[N+](=O)[O-]	none
CN(CC(O)COCc1cccs1)C1CCCCC1 (centres undefined)	hgDAF-12 ag 12
c1ccc(OCCOc2ncnc3ccccc23)cc1	hgDAF-12 ag 11.1
Cc1cc2ncn(-c3ncccc3[N+](=O)[O-])c2cc1C	none (no result: Wee1 stabilizer)
O=C(/C=C/c1nc2ccccc2s1)N1CCCCCC1	hgDAF-12 ag 11
O=C(/C=C/Nc1ccc(F)c(F)c1)c1ccc(Br)cc1	hgDAF-12 ag 12
O=C1COc2ccc(C(=O)COC(=O)Cc3ccsc3)cc2N1	Wee1 stabilizer 10.2
CCN1C(=O)[C@H]2[C@@H](c3ccc(-c4ccc(F)cc4)cc3)N[C@@](C)(C(=O)OC)[C@H]2C1=O	none (no result: Wee1 stabilizer)
N/C(=N\O)c1ccc(Oc2ccccc2Cl)c([N+](=O)[O-])c1	DAX1 inh-2 5.4
Nc1c(-c2ccc(Cl)cc2)nnn1-c1ccccc1	hgDAF-12 ag 10.9
CCN1CCN(C(=O)CCc2nnc(CCc3c[nH]c4ccccc34)o2)[C@@H](C)C1=O	none (no result: Wee1 stabilizer)
